Source: PubChem BioAssay
Active and inactive are the calls of the source.

Key:
[1] = test system: Plasmodium falciparum Sir2 (PF13_0152, Sir2A); assay: pfSir2 binders on small-molecule microarrays, primary screen, biochemical, small-molecule microarray, 635 nm fluorescence (AID 1098); settings: small-molecule microarray binding, fluorescence 635 nm; higher = more signal;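 further: score merges spot fluorescence intensity with its signal-to-noise ratio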
[2] = small-molecule microarray binders of probe aDKK1, primary screen, biochemical, biotinylated probe, 635/667 nm fluorescence (AID 1099); settings: higher = more signal;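 further: score merges 667nm spot fluorescence with signal to noise across triplicate slides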
[3] = small-molecule microarray binders of probe aCHRDL2, primary screen, biochemical, biotinylated probe, 635/667 nm fluorescence (AID 1100); settings: higher = more signal
[4] = splicing luciferase reporter signal modulators, primary screen, spliceosome inhibition project, cell-based, HEK293, splice +/- reporter (AID 1101); settings: luminescence, 24 h, higher = more signal, called active from +8 up or from −8 down;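 further: HEK293 cells carrying a splicing-competent luciferase reporter gene; test concentration not given here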
[5] = target: Fibroblast growth factor 10 (Homo sapiens) (UniProt O15520); assay: FGF10 binders on small-molecule microarrays, primary screen, biochemical, small-molecule microarray, 635 nm fluorescence (AID 1102); settings: FGF10 binding, fluorescence 635 nm, higher = more signal
[6] = test system: glycogen synthase kinase-3 (GSK3A per assay name; protocol says GSK3B); assay: GSK3 binders on small-molecule microarrays, primary screen, biochemical, small-molecule microarray, 635 nm fluorescence, GSK3A (AID 1103); settings: small-molecule microarray binding, fluorescence 635 nm; higher = more signal; further: the record names both GSK3A and GSK3B
[7] = target: Epidermal growth factor receptor (Homo sapiens) (UniProt P00533); assay: EGFR binders on small-molecule microarrays, primary screen, biochemical, small-molecule microarray, 635 nm fluorescence (AID 1104); settings: EGFR binding, higher = more signal;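 further: score merges 667 nm emission intensity with spot signal to noise over triplicate slides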
[8] = target: Follistatin-related protein 3 (Homo sapiens) (UniProt O95633); assay: FSTL3 binders on small-molecule microarrays, primary screen, biochemical, small-molecule microarray, 635 nm fluorescence (AID 1105); settings: FSTL3 binding, higher = more signal;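 further: score merges emission near 667 nm and signal to noise per printed spot across three slides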
[9] = target: Dickkopf-related protein 1 (Homo sapiens) (UniProt O94907); assay: DKK1 binders on small-molecule microarrays, primary screen, biochemical, small-molecule microarray, 635 nm fluorescence scan (AID 1106); settings: DKK1 binding, higher = more signal;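 further: score merges emission near 667 nm with signal to noise over three replicate slides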
[10] = test system: Inhibin beta A chain (activin A); assay: INHBA (activin A) binders on microarrays, primary screen, biochemical, small-molecule microarray, 635 nm fluorescence scan (AID 1107); settings: small-molecule microarray binding, higher = more signal;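 further: mouse activin A protein probed at 4.33 µg/mL on printed slides; score merges bound-protein fluorescence near 667 nm with spot signal-to-noise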
[11] = test system: Human papillomavirus type 1a protein E7 (residues 44-93); assay: HPV1a E7 fragment binders on microarrays, primary screen, biochemical, small-molecule microarray, residues 44-93, 635 nm fluorescence (AID 1108); settings: small-molecule microarray binding, fluorescence 635 nm; higher = more signal;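 further: E7 fragment applied at 1 µg/mL in TBST for 1 h at 4 C; score combines spot fluorescence with its signal to noise ratio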
[12] = modulators of HCV replicon luciferase signal, primary screen, HCV replication inhibitor project, Huh7 cells, luciferase reporter (AID 1109); settings: 48 h, higher = more signal;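 further: huh7 hepatoma cells harbouring a luciferase neomycin HCV replicon reporter; luciferase luminescence as measure of HCV replicon replication; test concentration not given here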
[13] = target: Left-right determination factor 2 (Homo sapiens) (UniProt O00292); assay: LEFTY2 binders on small-molecule microarrays, primary screen, biochemical, small-molecule microarray, 635 nm fluorescence scan (AID 1110); settings: LEFTY2 binding, higher = more signal
[14] = target: Calmodulin-1 (Homo sapiens) (UniProt P0DP23); assay: CALM1 binders on microarrays, EGTA buffer, profiling panel, biochemical, small-molecule microarray, Cy5-labelled CALM1 (AID 1111); settings: Cy5-CALM1 binding fluorescence, higher = more signal;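 further: labelled calmodulin applied in Tris saline Tween buffer holding calcium plus EGTA and DTT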
[15] = target: Calmodulin-1 (Homo sapiens) (UniProt P0DP23); assay: calcium-bound CALM1 binders on microarrays, profiling panel, artefact control for SMM control-protein annotation, biochemical, small-molecule microarray, Cy5-labelled CALM1, plus calcium (AID 1112); settings: Cy5-CALM1 binding fluorescence, higher = more signal;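 further: score merges spot fluorescence with signal to noise from triplicate slides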
[16] = small-molecule microarray binders of probe aWnt5a, primary screen, biochemical, biotinylated probe, 635/667 nm fluorescence (AID 1113); settings: higher = more signal;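 further: score merges 667 nm fluorescence intensity with signal-to-noise per printed feature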
[17] = small-molecule microarray binders of probe aShh, primary screen, biochemical, biotinylated probe, 635/667 nm fluorescence (AID 1114); settings: higher = more signal;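 further: probe is biotin-labelled aShh protein from a stem cell growth factor screen; measures binding of labelled protein to compounds printed on the slide; score merges feature fluorescence at 667 nm with signal-to-noise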
[18] = small-molecule microarray binders of probe aNog, primary screen, biochemical, biotinylated probe, 635/667 nm fluorescence (AID 1115); settings: higher = more signal;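 further: probe is biotinylated aNog protein used at 0.15 µg/mL for 1 h at 4 C; z-score combines 667 nm fluorescence of each spot with its signal to noise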
[19] = target: Torsin-1A-interacting protein 1 (Homo sapiens) (UniProt Q5JTV8); assay: LAP1 binders from COS7 cell lysate, primary screen, small-molecule microarray, 635/667 nm fluorescence (AID 1116); settings: COS7-hLAP1 lysate binding, 635 nm fluorescence, higher = more signal
[20] = target: Alpha-bungarotoxin (Bungarus multicinctus) (UniProt P60615); assay: alpha-bungarotoxin binders on microarray, profiling panel, artefact control for SMM control protein annotation, biochemical, small-molecule microarray, Alexa647 label, 635/667 nm fluorescence (AID 1117); settings: alpha-BTX-A647 binding fluorescence, higher = more signal
Sequence of Alpha-bungarotoxin (Bungarus multicinctus) (P60615 whole entry, looked up): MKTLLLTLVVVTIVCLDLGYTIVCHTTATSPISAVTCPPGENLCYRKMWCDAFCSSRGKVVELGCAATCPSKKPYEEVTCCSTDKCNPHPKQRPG

Sequence of Left-right determination factor 2 (Homo sapiens) (O00292 whole entry, looked up): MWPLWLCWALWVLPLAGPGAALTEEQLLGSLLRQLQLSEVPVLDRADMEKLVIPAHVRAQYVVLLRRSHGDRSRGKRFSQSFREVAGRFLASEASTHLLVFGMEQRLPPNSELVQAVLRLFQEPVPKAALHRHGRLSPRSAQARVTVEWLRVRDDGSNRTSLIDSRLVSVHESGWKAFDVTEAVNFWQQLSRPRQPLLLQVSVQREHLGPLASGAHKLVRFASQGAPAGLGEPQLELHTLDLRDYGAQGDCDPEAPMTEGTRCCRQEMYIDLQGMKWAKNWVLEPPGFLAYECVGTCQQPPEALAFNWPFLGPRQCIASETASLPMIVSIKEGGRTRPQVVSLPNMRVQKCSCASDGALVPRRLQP
Sequence of Torsin-1A-interacting protein 1 (Homo sapiens) (Q5JTV8 whole entry, looked up): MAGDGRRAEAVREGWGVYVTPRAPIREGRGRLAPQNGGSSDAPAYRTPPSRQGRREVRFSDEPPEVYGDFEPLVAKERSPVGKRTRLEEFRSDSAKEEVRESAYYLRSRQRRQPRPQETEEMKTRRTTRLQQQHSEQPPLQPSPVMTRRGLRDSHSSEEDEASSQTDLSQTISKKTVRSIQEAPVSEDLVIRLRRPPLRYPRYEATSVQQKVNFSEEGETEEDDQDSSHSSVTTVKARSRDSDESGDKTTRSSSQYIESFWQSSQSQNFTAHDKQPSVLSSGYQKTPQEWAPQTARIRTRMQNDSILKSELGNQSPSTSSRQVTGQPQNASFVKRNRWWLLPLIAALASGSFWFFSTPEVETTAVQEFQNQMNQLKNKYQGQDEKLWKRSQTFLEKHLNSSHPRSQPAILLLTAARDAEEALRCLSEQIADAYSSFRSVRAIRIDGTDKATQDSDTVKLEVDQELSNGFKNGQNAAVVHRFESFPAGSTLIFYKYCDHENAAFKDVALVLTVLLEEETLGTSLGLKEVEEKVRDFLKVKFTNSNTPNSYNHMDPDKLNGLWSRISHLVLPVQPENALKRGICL
Sequence of Dickkopf-related protein 1 (Homo sapiens) (O94907 whole entry, looked up): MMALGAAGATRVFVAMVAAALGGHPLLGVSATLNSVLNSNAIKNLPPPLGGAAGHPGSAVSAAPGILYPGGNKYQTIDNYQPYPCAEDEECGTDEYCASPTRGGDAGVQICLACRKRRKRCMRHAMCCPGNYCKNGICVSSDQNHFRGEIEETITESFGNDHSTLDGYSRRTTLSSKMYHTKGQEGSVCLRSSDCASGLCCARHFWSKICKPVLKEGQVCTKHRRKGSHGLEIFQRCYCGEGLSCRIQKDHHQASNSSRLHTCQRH
Sequence of Fibroblast growth factor 10 (Homo sapiens) (O15520 whole entry, looked up): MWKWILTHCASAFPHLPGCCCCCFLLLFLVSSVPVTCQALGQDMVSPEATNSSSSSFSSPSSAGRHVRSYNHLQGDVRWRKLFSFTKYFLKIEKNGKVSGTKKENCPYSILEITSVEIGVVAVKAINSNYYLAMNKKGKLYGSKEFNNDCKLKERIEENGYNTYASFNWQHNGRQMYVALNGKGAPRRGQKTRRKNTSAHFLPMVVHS
Sequence of Follistatin-related protein 3 (Homo sapiens) (O95633 whole entry, looked up): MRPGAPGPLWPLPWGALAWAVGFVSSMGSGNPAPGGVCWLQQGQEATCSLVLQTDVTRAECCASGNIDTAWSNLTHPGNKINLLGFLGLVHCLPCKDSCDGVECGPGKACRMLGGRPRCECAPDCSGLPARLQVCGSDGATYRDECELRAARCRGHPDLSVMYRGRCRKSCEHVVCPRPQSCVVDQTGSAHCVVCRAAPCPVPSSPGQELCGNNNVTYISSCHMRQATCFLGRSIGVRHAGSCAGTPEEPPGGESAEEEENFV
Sequence of Epidermal growth factor receptor (Homo sapiens) (P00533 whole entry, looked up): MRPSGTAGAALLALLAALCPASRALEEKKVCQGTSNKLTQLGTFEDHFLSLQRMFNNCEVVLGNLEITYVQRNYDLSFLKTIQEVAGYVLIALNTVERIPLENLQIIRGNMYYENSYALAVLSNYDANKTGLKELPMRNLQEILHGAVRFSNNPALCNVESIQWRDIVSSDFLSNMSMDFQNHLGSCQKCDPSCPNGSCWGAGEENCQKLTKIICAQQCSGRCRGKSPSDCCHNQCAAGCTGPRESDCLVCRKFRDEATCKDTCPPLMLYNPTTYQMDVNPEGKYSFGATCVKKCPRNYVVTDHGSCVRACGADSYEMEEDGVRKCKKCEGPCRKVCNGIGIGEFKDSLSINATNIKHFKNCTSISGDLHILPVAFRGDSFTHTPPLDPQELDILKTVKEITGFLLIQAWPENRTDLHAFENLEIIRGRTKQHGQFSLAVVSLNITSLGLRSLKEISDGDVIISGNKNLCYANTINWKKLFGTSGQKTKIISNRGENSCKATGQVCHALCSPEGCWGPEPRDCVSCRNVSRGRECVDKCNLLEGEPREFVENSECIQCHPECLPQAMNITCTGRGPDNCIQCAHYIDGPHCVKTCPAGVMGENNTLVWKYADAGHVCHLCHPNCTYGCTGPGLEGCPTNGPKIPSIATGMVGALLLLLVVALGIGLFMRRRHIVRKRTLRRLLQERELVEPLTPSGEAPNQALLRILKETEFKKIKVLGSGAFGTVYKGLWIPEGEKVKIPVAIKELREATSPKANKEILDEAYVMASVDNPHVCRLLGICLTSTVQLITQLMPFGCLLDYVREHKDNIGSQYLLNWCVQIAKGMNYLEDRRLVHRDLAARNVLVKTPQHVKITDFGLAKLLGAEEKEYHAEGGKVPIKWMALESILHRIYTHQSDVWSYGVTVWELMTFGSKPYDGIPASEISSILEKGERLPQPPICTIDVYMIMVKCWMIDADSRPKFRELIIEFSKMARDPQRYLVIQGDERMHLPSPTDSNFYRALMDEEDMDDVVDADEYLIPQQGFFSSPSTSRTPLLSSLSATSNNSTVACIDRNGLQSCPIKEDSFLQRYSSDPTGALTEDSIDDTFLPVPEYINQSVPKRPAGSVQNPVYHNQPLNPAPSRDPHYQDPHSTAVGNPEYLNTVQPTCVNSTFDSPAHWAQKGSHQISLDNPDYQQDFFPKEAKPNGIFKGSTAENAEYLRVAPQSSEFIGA

SMILES	composite z-score [1]	composite z-score [2]	composite z-score [3]	z-score [4]	composite z-score [5]	composite z-score [6]	composite z-score [7]	composite z-score [8]	composite z-score [9]	composite z-score [10]	composite z-score [11]	z-score [12]	composite z-score [13]	composite z-score [14]	composite z-score [15]	composite z-score [16]	composite z-score [17]	composite z-score [18]	composite z-score [19]	composite z-score [20]
CCCCCC1=C2CNC(CC(C)C)(C(=O)OC)C=C2C(C)C1=O (stereo not given)	0.452	0.72	0.952	5.08 (inactive)	0.071	-0.361	-0.73	-0.403	-0.756	1.23	1.2	-0.897	-0.869	1.64	1.22	-0.0165	1.16	0.154	0.932	0.195
COC(=O)[C@@]1(Cc2ccc(F)cc2)[C@H]2c3cc(C(=O)N4CCCC4)n(Cc4cc(F)cc5c4OCOC5)c3C[C@H]2CN1C(=O)c1ccccc1	0.672	1.14	1.06	-0.844 (inactive)	0.762	-0.0785	0.0228	1.3	-0.334	0.888	-0.0014	-2.1	-0.285	1.37	1.05	0.179	0.184	-0.694	-0.415	0.92
CO[C@H]1O[C@H](CO)[C@@H](OC(=O)Nc2ccc3c(c2)OCO3)[C@H](OC(=O)Nc2ccccc2-c2ccccc2)[C@H]1OC(=O)Nc1ccccc1-c1ccccc1	0.977	0.446	0.591	0.617 (inactive)	1.03	1.31	-0.294	0.398	-0.0521	0.411	1.08	-3.79	-0.0829	1.54	-0.243	0.288	-0.273	0.747	2.06	0.557
O=C(NCCN1CCOCC1)[C@@H]1c2ccccc2C(=O)N(Cc2ccc(OC(F)(F)F)cc2)[C@H]1c1ccc(CO)cc1	-0.0284	0.0779	1.18	0.709 (inactive)	-0.738	0.0049	-0.611	0.417	-1.14	-0.252	1.25	-1.29	-0.622	0.749	0.337	-0.11	0.0756	0.99	1.19	0.0007
COc1ccc(C(=O)Nc2ccc(CN3C(=O)[C@@]4(O[C@@H](CCn5cc(CCO)nn5)[C@H]([Si](C)(C)c5ccc(OC)cc5)[C@H]4C)c4ccccc43)cc2)cc1	1.36	0.635	0.559	-1.8 (inactive)	0.939	1.14	0.492	1.28	1	1.57	1.33	-5.11	0.904	-0.0429	-0.668	0.0433	-0.0146	0.0117	1.09	0.829
C=CC[C@]1(C(=O)NCC(O)CO)COC(c2ccc(OCCCO)cc2)=N1 (stereo not given in full)	-0.329	0.787	1.05	0.2 (inactive)	-0.106	0.0993	-1.18	-0.865	-0.463	1.12	-0.683	0.412	-0.531	-0.189	0.202	0.0618	1.01	-0.21	1.53	-1.21
